# Screening results as filed in PubChem.
# CRE-bla Fsk = Cell signaling CRE-BLA (Fsk stim) | CHO CRE-bla reporter (cAMP response element driving beta-lactamase), forskolin EC10, beta-lactamase ratio | Potency, µM (series often up to 38.2 µM), inactives show at the top dose activity change, negative = inhibition, usual class: activators | hit rate 2.5% among 71,000; active = well fitted activation curve with a large enough effect in the signal ratio, with a control signal flat, not every such curve was filed as active; inconclusive = small, poorly fitted or top-dose-only effect, or effect the other way, or a change in a side signal; the % refers to the signal ratio; also: % of control where 0% means no effect
#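 Forskolin analogue NKH 477 at EC10 stimulated CRE-driven beta-lactamase in CHO cells alongside compound dilution series. Beta-lactamase was measured with CCF4, excitation 405 nm, emission ratio 460/530 nm.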
# Hsp90 Hop PPI = qHTS Assay for Disrupters of an Hsp90 Co-Chaperone Interaction; AlphaScreen TPR2A-His6 binding biotin-Hsp90 C-terminal peptide; AID 595, 2007; hit rate 0.44% among 71,000; Potency, µM (doses to about 57 µM), inactives show top-dose activity change, negative = inhibition; active = well fitted curve in either direction with a large enough effect; inconclusive = small, poorly fitted or top-dose-only effect, or another doubt; also: % is scaled to controls: 0 for no effect and ±100 for the full control effect
# IkB sig inh = IkB Signaling; ABC-DLBCL IkBa-CBG/CBR dual luciferase ratio, 4 h; response scale: scaled: untreated 0%, proteasome inhibitor 100%; Potency, µM (highest dose often 57.1 µM), for inactives: at the top dose IkBa stabilization activation; hit rate 0.04% among 110,000; AID 445, 2006; active = well fitted curve in the direction sought with a large enough effect in the signal ratio, not every such curve was filed as active; inconclusive = small, poorly fitted or top-dose-only effect, or a change in a side signal; the % refers to the signal ratio;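 also: the direction sought is a rising ratio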
#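 Luminescence ratio of IκBα-fused green versus native red beetle luciferase in OCI-Ly3 cells, 4 h post-doxycycline with compound; red signal alone, scaled from basal (0%) to zero light (-100%), flagged nonspecific or cytotoxic effects.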
# Tau fil binding = qHTS Assay for Tau Filament Binding; Potency, µM (top dose mostly 57.1 µM), for inactives: top-dose activity change, negative = inhibition; hit rate 2% among 71,000; AID 596, 2007; Microtubule-associated protein tau (Homo sapiens), P10636; recombinant tau filaments, thioflavin S fluorescence, 15 h; filaments grown with octadecylsulfate alongside compound;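 also: % is scaled to controls: 0 for no effect and ±100 for the full control effect; actives lower thioflavin S fluorescence by blocking filaments or displacing dye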
# Target sequence (P10636 whole entry, looked up): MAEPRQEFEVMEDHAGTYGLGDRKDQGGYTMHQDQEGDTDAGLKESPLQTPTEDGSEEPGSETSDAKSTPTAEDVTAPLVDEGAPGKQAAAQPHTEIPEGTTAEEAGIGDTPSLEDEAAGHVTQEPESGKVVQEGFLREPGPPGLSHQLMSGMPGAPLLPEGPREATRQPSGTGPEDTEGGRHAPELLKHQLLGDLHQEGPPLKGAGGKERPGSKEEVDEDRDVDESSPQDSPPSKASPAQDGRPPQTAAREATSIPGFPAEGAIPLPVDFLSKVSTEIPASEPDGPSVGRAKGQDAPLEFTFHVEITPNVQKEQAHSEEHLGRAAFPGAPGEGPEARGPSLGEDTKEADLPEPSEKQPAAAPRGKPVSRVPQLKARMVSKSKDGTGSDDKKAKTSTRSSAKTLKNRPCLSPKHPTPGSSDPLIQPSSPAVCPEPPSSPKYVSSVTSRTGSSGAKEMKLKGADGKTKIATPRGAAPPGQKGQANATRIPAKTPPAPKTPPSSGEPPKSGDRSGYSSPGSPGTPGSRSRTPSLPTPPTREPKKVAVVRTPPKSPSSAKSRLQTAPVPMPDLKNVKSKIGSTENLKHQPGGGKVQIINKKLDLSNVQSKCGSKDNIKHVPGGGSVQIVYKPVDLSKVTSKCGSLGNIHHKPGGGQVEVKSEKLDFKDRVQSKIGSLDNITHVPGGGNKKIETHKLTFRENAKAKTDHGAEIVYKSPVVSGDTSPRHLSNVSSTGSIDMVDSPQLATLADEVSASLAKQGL
#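 Recombinant tau protein (human, 1 uM final) plus 30 uM ODS in HEPES pH 7.4 with NaCl, DTT and thioflavine S. Compound present from the start; fluorescence at 510 nm after 15 h, 37 C.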
# ALOX15 inhib = qHTS Assay for Inhibitors of 15-hLO (15-human lipoxygenase); Potency, µM (top dose mostly 57.1 µM), for the others: at the highest dose activity change, negative = inhibition, hits mostly inhibitors; hit rate 1.4% among 74,000; Polyunsaturated fatty acid lipoxygenase ALOX15 (Homo sapiens), P16050; AID 887, 2007; purified 15hLO-1, xylenol orange hydroperoxide absorbance; also: % is scaled to controls: 0 for no effect and ±100 for the full control effect; nearly all actives have a fitted effect of over 55% in size
#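 Compounds were preincubated 15 min at room temperature with 40 nM purified human enzyme (25 mM Hepes pH 7.5, 0.01% Triton X-100); 50 uM arachidonic acid reacted 6 min. Fe-xylenol orange detection, 30 min, absorbance ratio 573/405 nm.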
# Active calls of the source: *; i = inactive; ? = inconclusive; / = no result shown; [ ] = dose if it differs, or a comment. Hits are enriched below; roughly 3.6% of the tested compounds scored in any of these assays. Unless noted, calls follow the shape of the dose curve; as a rule, active = well fitted curve in the direction sought with a large enough effect; inconclusive = small, poorly fitted or top-dose-only effect, or another doubt; inactive = no such curve, though single readings can be large; an effect the other way counts as inactive or inconclusive. Potency is read from the fitted curve at half-maximal effect.
SMILES,CRE-bla Fsk,Hsp90 Hop PPI,IkB sig inh,Tau fil binding,ALOX15 inhib
COc1ccc(-c2nc3c4ccccc4n(CC(=O)N4CCN(c5ccccc5F)CC4)c(=O)n3n2)cc1,/,/,1%,/,/
Cc1cc(N2CCOCC2)c2c(N)c(Br)cc(C)c2n1,0.79µM*,4%[11 µM],-2%,3.2µM*,0%[11.4 µM]
Cc1ccc(Cl)c(NC(=O)Nc2csc3c2CCCC3)c1,/,/,-1%,/,/
COCCn1c(=O)c(-c2cc(F)cc(F)c2)nc2cnc(Oc3cccc(Cl)c3)nc21,?,-10%,6%[11.4 µM],13µM*,5%
Cc1ccccc1-c1nc(Nc2ccncc2)c2ccccc2n1,4µM*,-1%,-6%[11.4 µM],-6%,?
O=C(c1cc(-c2ccc(O)cc2)on1)N1CCc2ccccc2C1,?,-4%,?,-9%,16µM*
CCc1cc(C=NC2CCCCC2)c(O)s1,?,-11%,0%,-3%,13µM*
CCOc1ccc(Nc2oc(-c3ccco3)nc2C#N)cc1,?,-24%,-3%,0%,?
COc1ccc(N2CC(C(=O)Nc3ccc4c(c3)OCO4)CC2=O)cc1 (stereo unspecified),-3%,-1%,0%,-9%,-4%
CNc1nc(-c2ccc(N(C)C)cc2)nc2ccccc12,?,-10%,-7%[11.4 µM],i,?
COc1cc(NC(=O)C2CCCN2C(=O)C2CCC(C)CC2)cc(OC)c1OC (stereo unspecified),19%,-4%,1%,-30%,4%
Cc1ccc(S(=O)(=O)C2(C(=O)Nc3ccc(C)c(Cl)c3)CC2)cc1,/,/,3%,/,/
CCCCNC(=O)[C@@H](c1ccccc1)N1Cc2ccccc2C1=O,/,/,0%,/,/
COc1cccc(-n2nnc3c(=O)n(Cc4ccccc4F)cnc32)c1,13µM*,3%,-1%,114%,-10%
CCN(CC)[C@@H](C)CN1c2ccccc2Sc2ccccc21,-8%[17.1 µM],-11%[26 µM],-1%[25.6 µM],?,13µM*
O=c1c(-c2nc3ccccc3o2)c2oc3ccccc3n2c2ccccc12,4µM*,-4%,1%,12%,15%
CCc1cccc(NC(=O)CCNS(=O)(=O)c2ccc3c(c2)CCN3C(C)=O)c1,/,/,-2%,/,/
CCc1c(C)sc(NC(=O)c2cc(C)on2)c1C#N,7%,6%,-2%,-2%,0%
CCOC(=O)[C@H](CCc1ccccc1)N[C@@H](C)C(=O)N1[C@H](C(=O)O)C[C@H]2CCC[C@@H]21,-5%[17.1 µM],0%[26 µM],-1%[25.6 µM],13%[25.6 µM],19%[25.6 µM]
CC(C)Cc1nn2c(=O)cc(COC(=O)c3ccc(NC(=O)CCc4ccccc4)cc3)nc2s1,/,/,1%,/,/
Fc1cccc(Cl)c1-c1nnc2ccc(N3CCOCC3)nn12,13µM*,-2%,-1%,-4%,-11%
CCOC(=O)c1c(CN2CCCCC2)n(C)c2cc(Br)c(OC)cc12,10µM*,-3%,0%,-7%,0%
COc1ccc2nc(N3CCCC3)c(C#N)cc2c1,?,25µM*,-2%,i,?
COc1cccc(NC(=O)CSc2nnc(-c3cc(-c4ccccn4)nc4ccccc34)o2)c1,?,-8%,?,25µM*,1%
CN(c1ncnc2c1c(-c1ccccc1)cn2-c1ccc(F)cc1)C1CCCCC1,/,/,-2%,/,/
CC(=O)Nc1ccc(N/C=C/C(=O)c2ccco2)cc1,-1%,-6%,4%,0%,-10%
COc1ccc2c(c1)Sc1ccccc1N2CCN(C)C,-5%,?,6%,16µM*,-14%
Cc1ccc2nc3c(cc(C(=O)NCc4ccccc4)c(=N)n3CCCn3ccnc3)c(=O)n2c1,?,?,-1%,0.5µM*,17%
Cc1cc(C)c(CN2C(=O)c3ccccc3S(=O)(=O)c3ccc(C(=O)OCC4CCCO4)cc32)c(C)c1 (stereo unspecified),/,/,0%,/,/
OCCN1CCN(C(c2cccs2)c2ccc3cccnc3c2O)CC1 (stereo unspecified),?,32µM*,?,6.3µM*,4µM*
